Data published in PubChem BioAssay (EPA / NIEHS).
Where “and” joins values, the source holds several entries; their conditions need not be identical. Identical values can stand only once. Results filed as inconclusive are left out. Calls of active or inactive are those of the source. How the source made its calls, unless noted: active means hit-call score of the fitted dose curve at least 0.9, where 1 is the maximum; inconclusive means response in the unintended direction; inactive means score below 0.9.

How the values were obtained:
[1] = tested on: SRY-box transcription factor 17 (SOX17) Protein Expression, Deisenroth Lab, SOX17 (gene 64321); assay: CCTE_Deisenroth_DEVTOX-GLR_legacy_Sox17: (Legacy) CCTE's DevTox GLR-Endo Assay Evaluation of SRY-box transcription factor 17 (SOX17) Protein Expression, Deisenroth Lab (AID 2284341; active means hit-call score of the fitted dose curve at least 0.9, where 1 is the maximum; inactive means score below 0.9); details: actives raise or lower the signal
Procedure: CCTE_Deisenroth_DEVTOX-GLR_legacy assay is a cell-based, multiplex-readout assay that uses RUES2-GLR, a human pluripotent cell line, with measurements taken at 48 hours after chemical dosing in a 384-well microplateCCTE_Deisenroth_DEVTOX-GLR_legacy_Sox17 is one of 4 assay components calculated from the CCTE_Deisenroth_DEVTOX-GLR_legacy assay and it measures an increase in the percentage of cells in an endoderm state. It is designed to make measurements of inducible reporter a form of fluorescent protein induction as detected with optical fluorescence microscopy. Percentage Sox17+ cells are determined by calculating the number of Sox17+ cells divided by cell count. A cell is Sox17+ if the cell Sox17 mean intensity is 5x BMAD above the pluripotent control median cell Sox17 mean. The assay endpoints were analyzed with bidirectional fitting relative to 0.2% DMSO control in the CCTE_Deisenroth_DEVTOX-GLR_Endo assay.Data from the assay component CCTE_Deisenroth_DEVTOX-GLR_legacy_Sox17 was analyzed into 1 assay endpoint. This assay endpoint, CCTE_Deisenroth_DEVTOX-GLR_legacy_Sox17, was analyzed with bidirectional fitting relative to DMSO as the negative control and baseline activity. Using a type of inducible reporter, gain or loss-of-signal activity can be used to understand changes in gene expression. Furthermore, this assay endpoint can be referred to as a primary readout, because this assay has produced multiple assay endpoints where this one serves as a measure of endoderm differentiation. To generalize the intended target to other relatable targets, this assay endpoint is annotated to the transcription factor intended target family, where the subfamily is SRY-related HMG-box.
All assay protocols are aligned to the DevTox GLR-Endo assay workflow. Cells are seeded into 384-well microplates for 24 hours prior to initiating differentiation in defined media for a total duration of 48 hours. A total of two chemical exposures are administered in 24-hour intervals during the 48-hour differentiation period. At the assay termination point, cells are fixed and stained with a fluorescent dye demarcating the nucleus. High-content imaging is used to acquire brightfield and fluorescent channel images across 5 fields per well. Cell identification and mean biomarker fluorescence intensities are calculated with image analysis software to determine the total cell counts for viability assessment and the biomarker expression frequency for each lineage-dependent assay. A typical experimental design tests a 10-point concentration series (1 nM - 200 uM) for 28 compounds in single technical replicate. Assay plate controls include non-differentiated pluripotent cells (baseline control), lineage-specific differentiated cells (differentiation control), and DMSO solvent exposed differentiated cells (solvent control). Experiments typically comprise a minimum of four experimental replicates (n=4).

[2] = tested on: SRY-box transcription factor 2 (SOX2) Protein Expression, Deisenroth Lab, SOX2 (gene 6657); assay: CCTE_Deisenroth_DEVTOX-GLR_legacy_Sox2: (Legacy) CCTE's DevTox GLR-Endo Assay Evaluation of SRY-box transcription factor 2 (SOX2) Protein Expression, Deisenroth Lab (AID 2284346; active means hit-call score of the fitted dose curve at least 0.9, where 1 is the maximum; inactive means score below 0.9)
Procedure, shortened: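 RUES2-GLR human pluripotent cells were differentiated for 48 h with two chemical doses 24 h apart, over 1 nM-200 uM. Sox2+ cells were those above 5x BMAD of the endoderm-control median; percent Sox2+ minus the 0.2% DMSO median was used, from n=4 replicates.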

[3] = tested on: SRY-box transcription factor 2 (SOX2) Protein Expression, Deisenroth Lab, SOX2 (gene 6657); assay: CCTE_Deisenroth_DEVTOX-GLR_Endo_SOX2: CCTE's DevTox GLR-Endo Assay Evaluation of SRY-box transcription factor 2 (SOX2) Protein Expression, Deisenroth Lab (AID 2284412)
Procedure, shortened: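 RUES2-GLR human pluripotent cells were seeded 24 h, then differentiated 48 h with two chemical exposures 24 h apart. Cells were fixed, nuclei stained and imaged by high-content microscopy. Endpoint is %SOX2+ cells over cell count, minus 0.2% DMSO control; 10-point series 1 nM–200 uM.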

SERPINA7 (gene 6906) = assay: CCTE_GLTED_hTBG: CCTE's human Thyroxine-binding Globulin (TBG) Inhibition Assay, Great Lakes Toxicology and Ecology Division (GLTED) Lab (AID 2284343);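 further: active chemicals lower fluorescence versus DMSO baseline by displacing probe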
Procedure, shortened: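 hTBG + test chem, 2 h; ANSA probe displacement; fluorescence readout ex380/em475; DMSO = neg ctrl/baseline; cell-free.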

[4] = VALA_MIGHUV1_ScratchOnly_WoundArea: VALA Sciences human Umbilical Vein Endothelial Cell Migration (MIGHUV) Assay, Area of Scratch Wound Inhibited Recovery (AID 2284336)
Procedure: VALA_MIGHUV1_ScratchOnly is a cell-based, multiplexed assay that uses umbilical vein-derived endothelial cells (HUVEC). Measurements were taken 24 hours after chemical dosing in a 96-well plate.VALA_MIGHUV1_ScratchOnly_WoundArea is the one of two assay components measured from the VALA_MIGHUV1_ScratchOnly assay. It is designed to make measurements of endothelial migration, a form of morphology reporter, as detected with fluorescence intensity signals by HCS Fluorescent Imaging technology. Data from the assay component VALA_MIGHUV1_ScratchOnly_WoundArea was analyzed at the endpoint, VALA_MIGHUV1_ScratchOnly_WoundArea, in the positive analysis fitting direction relative to DMSO as the negative control and baseline of activity. Using a type of morphology reporter, gain-of-signal activity can be used to understand developmental effects. To generalize the intended target to other relatable targets, this assay endpoint is annotated to the neurodevelopment intended target family, where the subfamily is migration.
Cells were seeded on 384-well microplates (day-0) at a density of 9000 cells per well for detection of wound area recovery or 4000 cells per well for detection of beta-catenin (CTNB) immunoreactivity and incubated in Endothelial Cell Growth Medium (CAI, San Diego; catalog 211-500). […]

[5] = VALA_TUBHUV_Agonist_TubuleLength: VALA Sciences human Umbilical Vein Endothelial Tubule Formation (TUBHUV) Agonism Assay (AID 2284337)
Procedure, shortened: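 HUVEC co-cultured with fibroblasts (1:3) 3 days in 10 ng/ml VEGF, then 3 days with compound plus VEGF; 0.1 % DMSO neutral control. Fixed, nuclear and CD31 stained; tubule length by fluorescence imaging.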

[6] = VALA_TUBIPS_Agonist_CellCount: Viability Assessment in the VALA Sciences human iPS-derived Endothelial Tubule Formation (TUBIPS) Agonism Assay (AID 2284338)
[7] = CCTE_Mundy_HCI_iCellGluta_NOG_NeuronCount: CCTE's Neurite Outgrowth Assay in iCellGluta cells for Neuron Count, Mundy Lab (AID 2284340);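 further: cells fixed about 48 h after compound addition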
Procedure, shortened: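 Neuron count read by automated high-content imaging of Hoechst 33342 and betaIII-tubulin/Alexa Fluor-488 labelling in human iPSC glutamatergic neurons. Activity fitted relative to DMSO.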

[8] = CCTE_Mundy_HCI_iCellGluta_NOG_NeuriteCount: CCTE's Neurite Outgrowth Assay in iCellGluta cells for Neurite Count, Mundy Lab (AID 2284342);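 further: chemical exposure about 48 hours starting 2 hours after plating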
Procedure: CCTE_Mundy_HCI_iCellGluta_NOG is a multiplexed, cell-based-readout assay that uses iCell GlutaNeurons from FUJIFILM Cellular Dynamics, Inc. (FCDI), human glutamatergic enriched neurons derived from induced pluripotent stem (iPS) cells, with measurements taken at 50.33 hours after chemical dosing in a microplate: 96-well plate.CCTE_Mundy_HCI_iCellGluta_NOG_NeuriteCount is one of four components of the CCTE_Mundy_HCI_iCellGluta_NOG assay. It measures neurite outgrowth related to number of neurites using High Content Imaging of fluorescently labelled markers.Data from the assay component CCTE_Mundy_HCI_iCellGluta_NOG_NeuriteCount was analyzed at the endpoint CCTE_Mundy_HCI_iCellGluta_NOG_NeuriteCount in the positive analysis fitting direction relative to DMSO as the negative control and baseline of activity. Using a type of morphology reporter, loss-of-signal activity can be used to understand developmental effects.
Exposure starts 2 hours post-plating by adding 10 ul of the working solution to 90 ul of media in the wells for a 1/10 dilution. […] A Cellomics ArrayScan VTi HCS Reader is used for automated image acquisition and analysis of neurite outgrowth.

[9] = VALA_TUBIPS_Antagonist_CellCount: Viability Assessment in the VALA Sciences human iPS-derived Endothelial Tubule Formation (TUBIPS) Antagonism Assay (AID 2284335)
Procedure: VALA_TUBIPS_Agonist is a cell-based, multiplexed assay that uses human iPS-derived endothelial cells (iPSC). Measurements were taken 72 hours after chemical dosing in a 96-well plate.VALA_TUBIPS_Antagonist_CellCount is the one of two assay components measured from the VALA_TUBIPS_Antagonist assay. It is designed to make measurements of viability, a form of viability reporter, as detected with fluorescence intensity signals by HCS Fluorescent Imaging technology. Data from the assay component VALA_TUBIPS_Antagonist_CellCount was analyzed at the endpoint, VALA_TUBIPS_Antagonist_CellCount, in the positive analysis fitting direction relative to DMSO as the negative control and baseline of activity. Using a type of viability reporter, loss-of-signal activity can be used to understand viability. To generalize the intended target to other relatable targets, this assay endpoint is annotated to the cell cycle intended target family, where the subfamily is cell count.
This HUVEC-HDF assay was designed to detect chemical suppression of tubulogenesis, i.e. antagonism. To measure tubulogenesis antagonism, HUVEC cells were co-cultured with HDF cells at a 1:3 ratio for 3-days in 10 ng/ml VEGF (i.e., favorable conditions with growth factors), then changed to assay medium containing 10 ng/ml VEGF and ToxCast compounds for an additional 3-day period. […]

SMILES: Cn1c(=O)c2c(ncn2C)n(C)c1=O
- outcome [1]: inactive
- outcome [2]: inactive
- AC50 [3]: 33.8 µM (active)

SMILES: C[C@](N)(Cc1ccc(O)c(O)c1)C(=O)O
- outcome [1]: inactive
- outcome [2]: inactive
- outcome [3]: inactive

SMILES: Oc1ccc2c(c1)-c1ccccc1C2
- AC50 (SERPINA7 (gene 6906)): 19.4 µM (active)

SMILES: O=C(O)c1cc(N=Nc2ccc(S(=O)(=O)Nc3ccccn3)cc2)ccc1O
- outcome [1]: inactive
- AC50 (SERPINA7 (gene 6906)): 15.9 µM (active)
- outcome [2]: inactive

SMILES: CC[C@H](C)C(=O)O[C@H]1C[C@@H](C)C=C2C=C[C@H](C)[C@H](CC[C@@H]3C[C@@H](O)CC(=O)O3)[C@H]21
- AC50 [1]: 7.97 µM (active)
- AC50 [2]: 41.7 µM (active)
- AC50 [3]: 62.1 µM (active)

SMILES: CC(C)c1cccc(C(C)C)c1N1C(=O)c2ccc(O)cc2C1=O
- AC50 [4]: 5.98 µM (active) and 22.1 µM (active)
- AC50 [5]: 85 µM (active) and 7.58 µM (active)
- AC50 [6]: 80.2 µM (active)

SMILES: NC(=O)NO
- outcome [1]: inactive
- outcome [2]: inactive

SMILES: CC[C@H]1OC(=O)[C@H](C)[C@@H](O[C@H]2C[C@@](C)(OC)[C@@H](O)[C@H](C)O2)[C@H](C)[C@@H](O[C@@H]2O[C@H](C)C[C@H](N(C)C)[C@H]2O)[C@](C)(O)C[C@@H](C)C(=O)[C@H](C)[C@@H](O)[C@]1(C)O
- outcome [7]: inactive
- outcome [8]: inactive

SMILES: Nc1nc2ncc(CNc3ccc(C(=O)N[C@@H](CCC(=O)O)C(=O)O)cc3)nc2c(=O)[nH]1
- outcome [1]: inactive
- outcome [2]: inactive
- outcome [3]: inactive

SMILES: Nc1ccc(Nc2ccccc2)cc1
- AC50 (SERPINA7 (gene 6906)): 50 µM (active)

SMILES: O=P(OC(CCl)CCl)(OC(CCl)CCl)OC(CCl)CCl
- outcome [9]: inactive
- outcome [5]: inactive
- outcome [6]: inactive
- outcome [7]: inactive
- outcome [8]: inactive
- AC50 (SERPINA7 (gene 6906)): 3.27 µM (active)

SMILES: O=C1CCC(N2C(=O)c3ccccc3C2=O)C(=O)N1 (stereo not drawn)
- AC50 [1]: 1.44 µM (active)
- outcome [2]: inactive

SMILES: O=C(O)c1cccc(Oc2ccccc2)c1
- AC50 (SERPINA7 (gene 6906)): 19.2 µM (active)
